Source: PubChem BioAssay (National Center for Advancing Translational Sciences (NCATS))
Shown are actives, neighbours in structure and some others; about 8.8% of the full set was active somewhere.
KB-3-1 cytotox: qHTS assay for MDR1-selective chemotherapeutics: Primary screen using the parental adenocarcinoma cell KB-3-1; KB-3-1 viability, CellTiter-Glo ATP luminescence, 72 h; Potency, µM (titrated, usually from 46.1 µM), usual class: cytotoxic; AID 1347075, 2019; actives 1.4% (n = 400,000); also: potency is read from the fitted curve at half-maximal effect; nearly all actives have a fitted effect of over 60% in size
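Here the drug-naive KB-3-1 line serves as comparator for MDR sub-line selectivity; cells received compound titrations, 72 h at 37 °C, then CellTiter-Glo readout.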
HT1080-NT tox: qHTS for induction of synthetic lethality in tumor cells producing 2HG: qHTS for the HT-1080-NT fibrosarcoma cell line; Potency, µM (doses to about 46.1 µM), without a hit: at the top dose activity, negative = less viability, hits mostly cytotoxic; HT-1080-NT fibrosarcoma viability, CellTiter-Glo ATP luminescence, 48 h; actives 1.6% (n = 360,000);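 also: NT is the 2HG producing partner of a matched IDH1 knockdown line; potency is read from the fitted curve at half-maximal effect; 0% = DMSO-treated cells and -100% = media-only wells without cells; nearly all actives have a fitted effect of over 55% in size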
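HT-1080-NT fibrosarcoma cells (2HG-overproducing), 750 cells/well in RPMI with 5% FBS, dosed after 2 h and incubated 48 h at 37C. CellTiter-Glo luminescence normalized to DMSO and no-cell wells; concentration-response curves fitted and classed.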
IL-1B inflam inh: qHTS for Inhibitors of Inflammasome Signaling: IL-1-beta AlphaLISA Primary Screen | THP-1 LPS/ATP IL-1B secretion, AlphaLISA, 16 h; stronger effect = lower value | activity change, % at 57.5 µM | actives 4.7% (n = 360,000); in the data active = activity change below about -50%; inconclusive = mostly about -30% to -49%
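Secreted IL-1B measured by AlphaLISA bead assay after 16 h compound exposure of THP-1 cells; compounds (final up to 57.5 uM) added 1 h before LPS (250 ng/mL) and ATP (1.25 mM) stimulation; lower signal means less secretion.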
KB-V1 cytotox: qHTS assay for MDR1-selective chemotherapeutics: Primary screen using the drug-selected MDR subline cells KB-V1. KB-V1 MDR cells viability, CellTiter-Glo, 72 h. Potency, µM (doses to about 46.1 µM), hits mostly cytotoxic. actives 3.4% (n = 400,000). AID 1347076, 2019; also: potency is read from the fitted curve at half-maximal effect; nearly all actives have a fitted effect of over 60% in size
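Potencies derive from concentration-effect curves fitted to normalized luminescence (CellTiter-Glo) of KB-V1 cells treated for 72 h at 37 degrees C in phenol-red-free DMEM containing 10% FBS.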
HT1080 IDH1KD tx: qHTS for induction of synthetic lethality in tumor cells producing 2HG: qHTS for the HT-1080-IDH1KD cell line. HT-1080 IDH1 knockdown viability, ATP luminescence, 48 h. Potency, µM (titrated, usually from 46.1 µM), without a hit: top-dose activity, negative = toxicity, hits mostly cytotoxic. actives 2% (n = 360,000);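 also: potency is read from the fitted curve at half-maximal effect; 0% = DMSO wells and -100% = cell-free medium wells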
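Viability of IDH1-knockdown HT-1080 fibrosarcoma cells was assessed by CellTiter-Glo after 48 h at 37 °C with titrated compound; concentration-effect curves were classified by fit quality and response size.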
* = called active by the depositor; i = inactive; ? = inconclusive; / = not tested or not shown; [ ] = another dose, or the depositor's remark. Unless noted, calls follow the shape of the dose curve; as a rule, active = well fitted curve in the direction sought with a large enough effect; inconclusive = small, poorly fitted or top-dose-only effect, or another doubt; inactive = no such curve, though single readings can be large; an effect the other way counts as inactive or inconclusive. Unless noted, % is scaled to controls: 0 for no effect and ±100 for the full control effect.

SMILES	KB-3-1 cytotox	HT1080-NT tox	IL-1B inflam inh	KB-V1 cytotox	HT1080 IDH1KD tx
CCOC(=O)C1=C(C)NC(C)=C(C(=O)OCC)C1c1ccc(Br)o1	i	-3%	-72*	?	0%
O=C(CSc1nnc(-c2ccc(F)cc2)c2ccccc12)Nc1ccccc1	i	-10%	-61*	i	-19%
O=S(Cc1ccccc1)CC(O)(c1ccc(Cl)cc1)c1ccc(Cl)cc1 (stereo not drawn)	?	?	-59*	21µM*	?
CCSC1(SCC)N=C(N)C2(C#N)C(c3ccc(F)cc3)C12C#N (stereo not drawn)	?	?	-109*	?	?
Cc1cc(O)c(C(C)C)cc1NC(=O)Nc1cccc2ccccc12	i	-14%	-66*	i	-9%
Fc1ccc(Nc2nc(NCc3ccccc3)nc3ccsc23)cc1	i	21µM*	?	?	-25%
C[C@@H]1CN([C@@H](C)CO)C(=O)CCCn2nncc2CO[C@@H]1CN(C)C(=O)c1ccccc1	i	14%	4	i	2%
OCCC1CN(Cc2ccc(Oc3ncccn3)cc2)CCN1C1CCCCC1 (stereo not drawn)	i	?	4	i	10%
COC(=O)Cc1ccc(NC(=O)c2ccc(NC(=O)c3ccco3)cc2)cc1	i	?	-88*	?	?
C=CCOc1ccc(CNc2ccc(NC(=O)CC(C)C)cc2)cc1OC	i	9%	-2	i	12%
CCOC(=O)c1ccc(Nc2nc3ccccc3nc2NS(=O)(=O)c2ccc(Cl)cc2)cc1	?	/	/	i	/
N#CCCn1cc(C=C(C#N)C#N)c(-c2ccc(-c3ccccc3)cc2)n1	?	11%	10	21µM*	0%
COc1ccc(C(=O)COC(=O)c2ccc(OC)c(OC)c2)cc1OC	i	14%	-24	i	2%
N=C1SCC(=O)N1c1ccccc1Cl	i	4%	40	i	1%
Cn1c(COc2ccccc2)nnc1SCC(=O)c1cccc([N+](=O)[O-])c1	i	-27%	-28	i	-8%[9.24 µM]
Cc1nc(SCC(=O)N2CCCc3ccccc32)c2oc3ccccc3c2n1	i	-2%	-8	21µM*	8%
CCOc1ccc(S(=O)(=O)NCc2cccs2)cc1C(C)C	i	-3%	-16	i	-8%
O=C(NCc1ccccc1F)c1ccc(S(=O)(=O)N2CCCC2)cc1	i	4%	-12	i	-1%
O=C1CC(c2ccccc2)Oc2ccccc21 (stereo not drawn)	i	-21%	?	i	-3%
CC(OC(=O)CCCSc1nc2ccccc2s1)C(=O)NC(N)=O (stereo not drawn)	i	-15%	31	i	0%
O=C(CCn1cnc(-c2ccccc2)c1-c1ccccc1)N/N=C/c1ccccc1O	?	13µM*	230	i	15µM*
O=C(N/N=C/c1cccc(O)c1)c1ccccc1O	i	-24%	-15	i	-17%
CC12CCC(C/C1=N\N=C1\NC(=O)/C(=C\c3cccc(Br)c3)S1)C2(C)C (stereo not drawn)	i	-16%	-68*	?	-23%
COc1ccc(NC(=O)C2Cc3c(-c4cccc(NC(C)=O)c4)ccnc3O2)cn1 (stereo not drawn)	4.6µM*	?	60	i	?
O=C1c2[nH]nc(-c3ccccc3O)c2C(c2cccc(Br)c2)N1Cc1ccncc1 (stereo not drawn)	2.6µM*	/	/	?	/
SMILES	KB-3-1 cytotox	HT1080-NT tox	IL-1B inflam inh	KB-V1 cytotox	HT1080 IDH1KD tx
CCC(=O)N1CCN(c2ccc(NC(=O)c3ccc([N+](=O)[O-])o3)cc2)CC1	?	6.5µM*	-103*	?	5.2µM*
Cc1cccc(C)c1NC(=O)C(c1ccnc2ccccc12)N1CCN(CCN(C)C)CC1 (stereo not drawn)	i	-12%	39	i	0%
COc1cc(Nc2nc(-c3ccccc3)c3cc(C)ccc3n2)cc(OC)c1OC	?	?	-65*	21µM*	?
COC(=O)C1(Cc2ccc3c(c2)CCC3)Cc2ccc3c(c2C1=O)CCC3 (stereo not drawn)	5.8µM*	10%	1	4.6µM*	22%
COc1ccc(S(=O)(=O)N2CCC(C(=O)NC(C)c3ccccc3)CC2)cc1 (stereo not drawn)	i	/	/	i	/
Cc1noc(C)c1C(=O)N1CCC1(C)C(=O)NS(=O)(=O)c1cccs1 (stereo not drawn)	i	26%	29	i	-1%
O=C(CSc1nnc(NC(=O)C2CC(=O)N(c3ccccc3)C2)s1)NCc1ccco1 (stereo not drawn)	i	14%	-5	i	5%
COc1ccc2c(c1)OC[C@H]1[C@H]2N2C(=O)c3ccccc3NC(=O)[C@@]2(C)[C@H]1c1ccccc1	21µM*	?	-78*	?	?
O=C(CNC(=O)c1ccc(N2CCCC2=O)cc1)Nc1ccc(F)c(F)c1F	i	-7%	-10	i	-25%
CC(C)(C)c1ccc(C(=O)Nc2ccc(-c3nc4ccccc4[nH]3)cc2)cc1	i	/	/	i	/
COC(=O)c1sccc1S(=O)(=O)N(CC(=O)Nc1c(C)cccc1C)c1ccc(C)c(C)c1	i	/	/	i	/
O=C(CC(=O)c1ccccc1)Nc1ccc([N+](=O)[O-])cc1	i	-8%	?	?	-25%
O=C(Nc1ccc(CN2CCOCC2)cc1)c1ccc(N2CCCC2)c([N+](=O)[O-])c1	i	1%	-72*	?	1%
Nc1c(NC2CCCCC2)c2ccccc2oc1=O	i	-14%	19	16µM*	?
O=C(CCNC(=O)c1ccccc1Cl)Nc1ccc2c(c1)OCCO2	i	-5%	-13	i	1%
CC(C)c1ccccc1NC(=O)Nc1nnc([C@H]2C[C@H](O)[C@@H](CO)O2)s1	0.0012µM*	5%	17	i	18%
COCc1nnc(SCC(=O)NCc2ccccc2)n1-c1ccccc1	i	17%	-6	i	10%
CCNC(=S)NNC(=O)c1cc(-c2ccc(OCC)cc2)nc2ccccc12	?	3.5µM*	-14	i	5µM*
CCn1c(SCC(=O)Nc2cccc(OC)c2)nnc1-c1ccc(Cl)cc1	?	-5%	-6	12µM*	-26%
CCN(CC)CCNC(=O)c1c(O)c2cccc3c2n(c1=O)CCC3	i	-29%	6	0.73µM*	?
Cc1ccc(NC(=O)COc2ccccc2)c(NC(=O)c2ccccc2C)c1	i	-9%	-8	5.8µM*	-6%
